{"source": "PubChem BioAssay (Tox21)", "note": "Inconclusive results are not listed. Where a call stands in place of a potency, no number is given. Activity calls are given as the source filed them. The call rests on the fitted dose curve; in most records, active means well fitted cell-killing curve with a large enough effect in the repeat runs; inconclusive means weak or mixed curves, or effect the other way; inactive means no such curve, though single readings can be large or run the other way. Potency means the concentration at half of the fitted maximal effect."}
{"experiment": "qHTS assay to identify small molecule agonists of the RXR signaling pathway - cell viability counter screen (AID 1159529); further: nearly all actives have a fitted effect of over 50% in size", "details": "RXR-alpha-bla HEK293T viability, CellTiter-Glo, 16 h; series mostly up to 76.8 µM", "how_it_was_run": "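Cell viability is measured by CellTiter-Glo luminescence, 30 min at room temperature, in wells already read for beta-lactamase. Engineered HEK 293T cells (RXR-alpha-UAS-bla) are dosed 16 hr at 37 C. Tetraoctyl ammonium bromide serves as positive control.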"}
{"smiles": "CCCCOC(=O)CCS", "Potency": "inactive"}
{"smiles": "CC(=N\\O)/C(C)=N/O", "Potency": "inactive"}
{"smiles": "CC#N", "Potency": "inactive"}
{"smiles": "Oc1cc(O)c(Cl)cc1Cl", "Potency": "inactive"}
{"smiles": "CC1(C)O[C@@H]2C[C@H]3[C@@H]4CCC5=CC(=O)C=C[C@]5(C)[C@H]4[C@@H](O)C[C@]3(C)[C@]2(C(=O)CO)O1", "Potency": "inactive"}
{"smiles": "CO[C@H]1C=CO[C@@]2(C)Oc3c(C)c(O)c4c(O)c(c5c(c4c3C2=O)=NC2(CCN(CC(C)C)CC2)N=5)NC(=O)/C(C)=C\\C=C/[C@H](C)[C@H](O)[C@@H](C)[C@@H](O)[C@@H](C)[C@H](OC(C)=O)[C@@H]1C", "Potency": "inactive"}
{"smiles": "CC(=O)CC(c1ccc([N+](=O)[O-])cc1)c1c(O)c2ccccc2oc1=O", "note": "(stereo not given)", "Potency": "inactive"}
{"smiles": "CC(=O)Nc1ccc(N)cc1", "Potency": "inactive"}
{"smiles": "CCCCC(CC)COC(=O)COc1ccc(Cl)cc1C", "note": "(stereo not given)", "Potency": "inactive"}
{"smiles": "CCC(C)=O", "Potency": "inactive"}
{"smiles": "C1COCO1", "Potency": "inactive"}
{"smiles": "Brc1cc(-c2ccc(Br)c(Br)c2Br)cc(Br)c1Br", "Potency": "10.8 µM (active)"}
{"smiles": "O=S(=O)(c1ccccc1)c1ccc(Cl)cc1", "Potency": "inactive"}
{"smiles": "CN1CCCN=C1/C=C/c1cccs1", "Potency": "inactive"}
{"smiles": "CC1CN(c2cc3c(cc2F)c(=O)c(C(=O)O)cn3-c2ccc(F)cc2F)CCN1", "note": "(stereo not given)", "activity change, negative = cytotoxicity": "-4.54% [at 6.97 µM] (inactive)"}
{"smiles": "CCCCCCCC/C=C\\CCCCCCCC(=O)OC", "Potency": "inactive"}
{"smiles": "CCC1(C)CC(=O)NC1=O", "note": "(stereo not given)", "Potency": "inactive"}
{"smiles": "O=C(CCCN1CCC(O)(c2ccc(Br)cc2)CC1)c1ccc(F)cc1", "Potency": "inactive"}
{"smiles": "O=C(O)c1snc(Cl)c1Cl", "Potency": "inactive"}
{"smiles": "Cc1ccccc1N1C(=O)c2cc(S(N)(=O)=O)c(Cl)cc2NC1C", "note": "(stereo not given)", "Potency": "inactive"}
{"smiles": "Cc1cc(C(=C2C=CC(=Nc3ccc(S(=O)(=O)O)cc3S(=O)(=O)O)C=C2)c2ccc(Nc3ccc(S(=O)(=O)O)cc3)cc2)ccc1N", "Potency": "inactive"}
{"smiles": "Nc1nc(Cl)nc2c1ncn2[C@@H]1O[C@H](CO)[C@@H](O)[C@@H]1F", "Potency": "inactive"}
{"smiles": "Fc1c(F)c(F)c(Br)c(F)c1F", "Potency": "inactive"}
{"smiles": "O=[N+]([O-])c1cccc(S(=O)(=O)NCCNS(=O)(=O)c2cccc([N+](=O)[O-])c2)c1", "Potency": "inactive"}
{"smiles": "O=C(C(=O)c1ccccc1)c1ccccc1", "Potency": "inactive"}
{"smiles": "C[C@]12CCC(=O)C=C1C=C[C@@H]1[C@@H]2CC[C@@]2(C)[C@H]1CC[C@@]21CCC(=O)O1", "Potency": "inactive"}
{"smiles": "CO[Si](C)(OC)OC", "Potency": "inactive"}
{"smiles": "Cc1ccc(S(=O)(=O)NC2CCCCC2)cc1", "Potency": "inactive"}
{"smiles": "N#C/C(=C1/SC[C@@H](c2ccc(Cl)cc2Cl)S1)n1ccnc1", "Potency": "inactive"}
{"smiles": "Nc1ccc(Cl)cc1[N+](=O)[O-]", "Potency": "inactive"}
{"smiles": "O=C1OCCN1/N=C/c1ccc([N+](=O)[O-])o1", "Potency": "inactive"}
{"smiles": "CC(=O)OCC(=O)[C@H]1CC[C@H]2[C@@H]3CCC4=CC(=O)CC[C@]4(C)[C@H]3CC[C@]12C", "Potency": "inactive"}
{"smiles": "CCC(C)(O)CCC=C(C)C", "note": "(stereo not given)", "Potency": "inactive"}
{"smiles": "CCCC(=O)O[C@]1(C(=O)COC(=O)CC)CC[C@H]2[C@@H]3CCC4=CC(=O)CC[C@]4(C)[C@H]3[C@@H](O)C[C@@]21C", "activity change, negative = cytotoxicity": "2.05% [at 15.8 µM] (inactive)"}
{"smiles": "CCCCCCCC/C=C\\CCCCCCCC(=O)OC(CO)CO", "Potency": "inactive"}
{"smiles": "CCc1cccc(N(C)C(N)=Nc2cccc3ccccc23)c1", "Potency": "inactive"}
{"smiles": "CN1CCN(CCCN2c3ccccc3Sc3ccc(S(=O)(=O)N(C)C)cc32)CC1", "Potency": "23.9 µM (active)"}
{"smiles": "O=C(CCCCCCCCC#CI)Oc1ccccc1", "Potency": "inactive"}
{"smiles": "COCCOC(=O)C1=C(C)NC(C)=C(C(=O)OC/C=C/c2ccccc2)C1c1cccc([N+](=O)[O-])c1", "note": "(stereo not given)", "Potency": "inactive"}
{"smiles": "CCOCCn1c(C2CCN(CCc3ccc(C(C)(C)C(=O)O)cc3)CC2)nc2ccccc21", "Potency": "inactive"}
